# Results filed as inconclusive are left out. For some of these results: Measured potencies and affinities stand elsewhere. Active and inactive are the calls of the source. Unless noted, no rule for the calls is given here. Starred links: 1 amine or outer side, 2 acyl side, 3 side chain; linkers in the order of their positions; H or OH if unused. Positions of bridges follow the written chain, without caps; N, C: chain ends. Non-standard residues stand in square brackets, D forms with d. Residues, ends and D or L forms follow the SMILES beside them. Chains are numbered I, II in the order given. Actinocin(9to1) = Cc1c2oc3c(C)ccc(C(=O)[*:1])c3nc-2c(C(=O)[*:2])c(N)c1=O; NMeV = CN[C@H](C(=O)O)C(C)C; Sar = CNCC(=O)O
# How the values were obtained:
# [1] = modulation of C. elegans fzo-1 (AID 1259413);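 also: fzo-1 mutant C. elegans worms in liquid wells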; details: C. elegans fzo-1 modulator screen, mean read-out; stronger effect = higher value
# [2] = biological target: Protein kinase 7 (PK7), Plasmodium falciparum 3D7 (PF3D7_0213400) (UniProt Q7YTF7); test: inhibition of Plasmodium PK7 catalytic activity – biochemical, TCAMS antimalarial set, Kinase-Glo luminescence (AID 1159587); details: recombinant PfPK7, Kinase-Glo ATP depletion luminescence
# [3] = biological target: Calcium-dependent protein kinase 4 (Plasmodium falciparum (isolate 3D7)) (UniProt Q8IBS5); test: PfCDPK4 kinase inhibitors, biochemical, TCAMS library (AID 1159588; cut-off not given, nearly all actives have IC50 up to about 0.91 µM); details: recombinant PfCDPK4, Kinase-Glo ATP depletion luminescence
# [4] = viability loss in pontine glioma line – cell-based, SU-DIPG-XVII, MIPE5.0, CellTiter-Glo, qHTS, dose response (AID 1347060; cut-off not given, nearly all actives have AC50 up to about 26 µM;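 also: cells exposed to compound for 48 hours before viability readout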); details: CellTiter-Glo ATP luminescence
# [5] = test system: Aerobactin synthetase IucA (Klebsiella pneumoniae); test: inhibition of K. pneumoniae IucA enzyme – biochemical, Tocris library, absorbance (AID 1345561); details: purified IucA enzyme assay, absorbance (OD) read-out; stronger effect = lower value;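 tested at 8 µM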;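 also: 100% = enzyme without compound and 0% = no enzyme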
# [6] = EMT-state selective cytotoxicity in co-culture – imaging, PC-3E GFP, TEM4-18 mCherry, primary screen (AID 1345086;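 active = compounds killing one labelled cell type while sparing the other, by normalised counts and ratio limits, not self-fluorescent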;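 also: cells exposed to compound for 72 h before imaging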;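 as to red/green cell ratio (normalised): normalised mesenchymal count divided by normalised epithelial count so high means epithelial killing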); details: PC-3E GFP / TEM4-18 mCherry co-culture, imaging cell counts, at 1 µM
# [7] = viability loss in pontine glioma line – cell-based, SU-DIPG-XIII, MIPE4.0, CellTiter-Glo, qHTS, dose response (AID 1347061; cut-off not given, nearly all actives have AC50 up to about 37 µM;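 also: cells exposed to compound for 48 hours before readout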); details: CellTiter-Glo ATP luminescence
# [8] = viability loss in pontine glioma line – cell-based, JHH-DIPG-1, MIPE4.0, CellTiter-Glo, qHTS, dose response (AID 1347062; cut-off not given, nearly all actives have AC50 up to about 27 µM;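 also: cells exposed to compound for two days before readout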); details: JHH-DIPG-1 viability, CellTiter-Glo ATP luminescence
# [9] = viability loss in pontine glioma line – cell-based, SU-DIPG-XIII, MIPE5.0, CellTiter-Glo, qHTS, dose response (AID 1347064; cut-off not given, nearly all actives have AC50 up to about 23 µM;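 also: cells exposed to compound for 48 hours before the viability read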); details: CellTiter-Glo ATP luminescence
# Protein kinase 7 (PK7), Plasmodium falciparum 3D7 (PF3D7_0213400), sequence (Q7YTF7 1-343): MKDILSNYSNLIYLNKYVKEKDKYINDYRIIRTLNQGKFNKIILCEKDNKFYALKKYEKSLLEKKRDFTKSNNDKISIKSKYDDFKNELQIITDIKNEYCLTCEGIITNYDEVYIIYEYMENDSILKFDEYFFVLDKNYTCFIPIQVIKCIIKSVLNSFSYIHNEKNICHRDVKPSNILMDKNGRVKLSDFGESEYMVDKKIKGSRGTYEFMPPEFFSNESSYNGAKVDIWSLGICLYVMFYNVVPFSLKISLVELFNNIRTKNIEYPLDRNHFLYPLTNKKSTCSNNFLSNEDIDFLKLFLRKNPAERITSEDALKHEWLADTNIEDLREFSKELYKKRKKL
# Calcium-dependent protein kinase 4 (Plasmodium falciparum (isolate 3D7)), sequence (Q8IBS5 whole entry, looked up): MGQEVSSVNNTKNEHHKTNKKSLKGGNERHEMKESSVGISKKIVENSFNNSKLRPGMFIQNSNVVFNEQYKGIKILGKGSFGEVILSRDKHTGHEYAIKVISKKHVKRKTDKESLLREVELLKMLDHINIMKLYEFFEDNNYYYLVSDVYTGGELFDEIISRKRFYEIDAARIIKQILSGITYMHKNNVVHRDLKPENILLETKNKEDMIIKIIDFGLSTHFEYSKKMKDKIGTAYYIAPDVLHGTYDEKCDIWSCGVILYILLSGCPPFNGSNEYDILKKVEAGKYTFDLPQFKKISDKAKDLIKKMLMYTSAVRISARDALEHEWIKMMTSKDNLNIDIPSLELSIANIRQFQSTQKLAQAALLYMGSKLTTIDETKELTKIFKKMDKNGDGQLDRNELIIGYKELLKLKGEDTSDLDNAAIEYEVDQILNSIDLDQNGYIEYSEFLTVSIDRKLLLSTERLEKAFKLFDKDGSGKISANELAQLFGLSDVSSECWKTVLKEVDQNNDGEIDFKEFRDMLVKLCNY
compound,measurement,setting,value
CC(C)(C)C(O)/C=C/c1ccc2c(c1)OCO2 (stereo not drawn),mean signal,[1],280 (inactive)
NCC1CCC(C(=O)Oc2ccc(CCC(=O)O)cc2)CC1 (stereo not drawn),mean signal,[1],243 (inactive)
CC(C(=O)O)c1ccc(CC2CCCC2=O)cc1 (stereo not drawn),mean signal,[1],276 (inactive)
COC(=O)C1=C(C)NC(C)=C(C(=O)O[C@@H]2CCCN(Cc3ccccc3)C2)[C@@H]1c1cccc([N+](=O)[O-])c1,mean signal,[1],249 (inactive)
CC1(C)S[C@@H]2[C@H](N=CN3CCCCCC3)C(=O)N2[C@H]1C(=O)O,mean signal,[1],245 (inactive)
CN(C)CC[C@@H](c1ccc(Br)cc1)c1ccccn1,mean signal,[1],234 (inactive)
COc1cc(C)nc(-n2nc(C)cc2OC)n1,mean signal,[1],243 (inactive)
COC(=O)CCc1ccc(OCC(O)CNC(C)C)cc1 (stereo not drawn),mean signal,[1],266 (inactive)
CCCCc1ccc2nc(NC(=O)OC)[nH]c2c1,outcome,[2],inactive
same,outcome,[3],inactive
same,AC50,[4],0.186 µM (active)
O=C(Nc1cccc(C2=NCCN2)c1)Nc1cccc(C2=NCCN2)c1,outcome,[2],inactive
same,outcome,[3],inactive
Cc1nc(N)nc(N)c1-c1ccc(Cl)c(Cl)c1,outcome,[2],inactive
same,outcome,[3],inactive
COc1cc2c(cc1OC)-c1cc(=Nc3c(C)cc(C)cc3C)n(C)c(=O)n1CC2,outcome,[2],inactive
same,outcome,[3],inactive
same,remaining activity,[5],110% (inactive)
"Cc1c2oc3c(C)ccc(C(=O)N[C@@H]4C(=O)N[C@H](C(C)C)C(=O)N5CCC[C@H]5C(=O)N(C)CC(=O)N(C)[C@@H](C(C)C)C(=O)O[C@@H]4C)c3nc-2c(C(=O)N[C@@H]2C(=O)N[C@H](C(C)C)C(=O)N3CCC[C@H]3C(=O)N(C)CC(=O)N(C)[C@@H](C(C)C)C(=O)O[C@@H]2C)c(N)c1=O (I: T[dV]P[Sar][NMeV] / II: T[dV]P[Sar][NMeV]; ester I:1-I:C, II:1-II:C; linker I:N-II:N via Actinocin(9to1))",mean signal,[1],256 (inactive)
CCCN1CCCC[C@H]1C(=O)Nc1c(C)cccc1C,mean signal,[1],274 (inactive)
CCN(CC)Cc1cc(Nc2ccnc3cc(Cl)ccc23)ccc1O,outcome,[2],inactive
same,outcome,[3],inactive
CN1CCN(C2=Nc3cc(F)ccc3Cc3ccccc32)CC1,mean signal,[1],248 (inactive)
CCOC(=O)C1=C(C)NC(C)=C(C(=O)OCC)C1c1ccccc1/C=C/C(=O)OC(C)(C)C,mean signal,[1],249 (inactive)
NC(N)=Nc1nc(CSCC/C(N)=N/S(N)(=O)=O)cs1,mean signal,[1],276 (inactive)
Cc1[nH]cnc1CN1CCc2c(c3ccccc3n2C)C1=O,mean signal,[1],241 (inactive)
CO[C@H]1C=CO[C@@]2(C)Oc3c(C)c(O)c4c(O)c(c(/C=N/N5CCN(C)CC5)c(O)c4c3C2=O)NC(=O)/C(C)=C\C=C[C@H](C)[C@H](O)[C@@H](C)[C@@H](O)[C@@H](C)[C@H](OC(C)=O)[C@@H]1C,mean signal,[1],243 (inactive)
OCc1cccnc1,mean signal,[1],224 (inactive)
COCc1c(C(C)C)nc(C(C)C)c(/C=C/[C@@H](O)C[C@@H](O)CC(=O)O)c1-c1ccc(F)cc1,mean signal,[1],232 (inactive)
CCOc1ccc2nc3cc(N)ccc3c(N)c2c1,outcome,[2],inactive
same,outcome,[3],inactive
same,red/green cell ratio (normalised),"[6]; actives lie on both sides, counts scaled to control wells, 1 = unselective",1.04 (inactive)
same,normalised cell number,[6]; measured here: epithelial PC-3E GFP cell survival,0.62
same,normalised cell number,[6]; measured here: mesenchymal TEM4-18 mCherry cell survival,0.65
O=c1c(-c2ccccc2)c1-c1ccccc1,mean signal,[1],254 (inactive)
O=C1[C@H]2CCCC[C@H]2C(=O)N1CCCCN1CCN(c2nsc3ccccc23)CC1,mean signal,[1],254 (inactive)
CCCc1c(OCCCCc2nn[nH]n2)ccc(C(C)=O)c1O,mean signal,[1],231 (inactive)
Nc1c2c(nc3c1CCC3)CCCC2,mean signal,[1],275 (inactive)
CNCC(O)c1ccc(O)c(O)c1 (stereo not drawn),mean signal,[1],245 (inactive)
O=C1c2cccc3c2[C@H](CCC3)CN1[C@@H]1CN2CCC1CC2,mean signal,[1],244 (inactive)
COc1cc(C)c(Cc2cnc(N)nc2N)cc1OC,mean signal,[1],249 (inactive)
COc1cc(C(=O)NC2CCCNC2)cc(OC)c1OC (stereo not drawn),mean signal,[1],236 (inactive)
COc1cc2c(Nc3ccc(Br)cc3F)ncnc2cc1OCC1CCN(C)CC1,outcome,[2],inactive
same,outcome,[3],inactive
same,AC50,[4],6.61 µM (active)
same,AC50,[7],3.72 µM (active)
same,AC50,[8],16.6 µM (active)
same,AC50,[9],18.6 µM (active)
CCCCCCCC/C=C\CCCCCCCC(=O)NCc1ccc(O)c(OC)c1,outcome,[2],inactive
same,outcome,[3],inactive
same,remaining activity,[5],100% (inactive)
CCN1CC(CCN2CCOCC2)C(c2ccccc2)(c2ccccc2)C1=O (stereo not drawn),mean signal,[1],250 (inactive)
CN(Cc1cnc2nc(N)nc(N)c2n1)c1ccc(C(=O)N[C@@H](CCC(=O)O)C(=O)O)cc1,outcome,[2],inactive
same,outcome,[3],inactive
same,mean signal,[1],204 (inactive)
same,remaining activity,[5],114% (inactive)
same,outcome,[7],inactive
CN(C)CC[C@@H](c1ccc(Cl)cc1)c1ccccn1,mean signal,[1],251 (inactive)
